Numbering of substitutions follows the chain as printed.
Columns and labels:
Assay in all cases: PBM; 200 nM protein, PBS
Conditions in all cases: dsDNA, one strand shown
HOXB4 [1] = target: HOXB4 (Homo sapiens, UniProt P17483 148-234)
HOXB9 [2] = target: HOXB9 (Homo sapiens, UniProt P17482 171-250, T197M)
HOXB9 [3] = target: HOXB9 (Homo sapiens, UniProt P17482 171-250)
HOXB4 [4] = target: HOXB4 (Homo sapiens, UniProt P17483 148-234, V174I)
HOXB9 [5] = target: HOXB9 (Homo sapiens, UniProt P17482 171-250, R186Q)
Sequence of HOXB9 (Homo sapiens, UniProt P17482 171-250, R186Q) (P17482 171-250 R186Q): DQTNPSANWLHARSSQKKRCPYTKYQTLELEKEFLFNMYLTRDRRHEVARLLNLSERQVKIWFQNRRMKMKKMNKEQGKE

VENTX [6] = target: T1, VENTX (Homo sapiens, UniProt O95231 78-163, R121Q)
T1 sequence: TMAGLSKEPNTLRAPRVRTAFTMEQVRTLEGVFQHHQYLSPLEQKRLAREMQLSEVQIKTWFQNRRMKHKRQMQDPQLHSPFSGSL

VENTX [7] = target: T2, VENTX (Homo sapiens, UniProt O95231 78-163)
T2 sequence: T1 sequence with Q44R

HOXA7 [8] = target: HOXA7 (Homo sapiens, UniProt P31268 116-202)
Sequence of HOXA7 (Homo sapiens, UniProt P31268 116-202) (P31268 116-202): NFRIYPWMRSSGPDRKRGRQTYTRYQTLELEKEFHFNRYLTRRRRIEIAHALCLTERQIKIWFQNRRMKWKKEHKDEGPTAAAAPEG

HOXC10 [9] = target: HOXC10 (Homo sapiens, UniProt Q9NYD6 254-340)
Sequence of HOXC10 (Homo sapiens, UniProt Q9NYD6 254-340) (Q9NYD6 254-340): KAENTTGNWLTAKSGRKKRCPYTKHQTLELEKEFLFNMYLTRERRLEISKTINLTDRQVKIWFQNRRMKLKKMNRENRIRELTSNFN

VENTX [10] = target: T3, VENTX (Homo sapiens, UniProt O95231 78-163, Y115F)
T3 sequence: T1 sequence with Y38F, Q44R

HOXD13 [11] = target: HOXD13 (Homo sapiens, UniProt P35453 263-343, T313R)
Sequence of HOXD13 (Homo sapiens, UniProt P35453 263-343, T313R) (P35453 263-343 T313R): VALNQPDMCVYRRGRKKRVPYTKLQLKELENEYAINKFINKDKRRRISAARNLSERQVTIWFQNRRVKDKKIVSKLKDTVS

HOXD13 [12] = target: HOXD13 (Homo sapiens, UniProt P35453 263-343)
Sequence of HOXD13 (Homo sapiens, UniProt P35453 263-343) (P35453 263-343): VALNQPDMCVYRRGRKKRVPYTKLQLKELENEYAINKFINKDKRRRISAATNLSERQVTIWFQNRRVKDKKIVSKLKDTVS

HOXC10 [13] = target: HOXC10 (Homo sapiens, UniProt Q9NYD6 254-340, K271E)
Sequence of HOXC10 (Homo sapiens, UniProt Q9NYD6 254-340, K271E) (Q9NYD6 254-340 K271E): as the sequence (Q9NYD6 254-340) above, with K18E counted along it

VAX1 [14] = target: VAX1 (Homo sapiens, UniProt Q5SQQ9 86-172)
Sequence of VAX1 (Homo sapiens, UniProt Q5SQQ9 86-172) (Q5SQQ9 86-172): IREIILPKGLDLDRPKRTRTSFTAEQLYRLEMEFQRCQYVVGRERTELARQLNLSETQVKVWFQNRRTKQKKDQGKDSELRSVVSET

HOXD13 [15] = target: HOXD13 (Homo sapiens, UniProt P35453 263-343, T313A)
Sequence of HOXD13 (Homo sapiens, UniProt P35453 263-343, T313A) (P35453 263-343 T313A): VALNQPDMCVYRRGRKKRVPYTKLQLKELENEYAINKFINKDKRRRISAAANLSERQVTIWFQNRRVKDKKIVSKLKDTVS

VAX1 [16] = target: VAX1 (Homo sapiens, UniProt Q5SQQ9 86-172, T142I)
Sequence of VAX1 (Homo sapiens, UniProt Q5SQQ9 86-172, T142I) (Q5SQQ9 86-172 T142I): as the sequence (Q5SQQ9 86-172) above, with T57I counted along it

HOXA7 [17] = target: HOXA7 (Homo sapiens, UniProt P31268 116-202, W177C)
Sequence of HOXA7 (Homo sapiens, UniProt P31268 116-202, W177C) (P31268 116-202 W177C): as the sequence (P31268 116-202) above, with W62C counted along it

VAX1 [18] = target: VAX1 (Homo sapiens, UniProt Q5SQQ9 86-172, K157R)
Sequence of VAX1 (Homo sapiens, UniProt Q5SQQ9 86-172, K157R) (Q5SQQ9 86-172 K157R): as the sequence (Q5SQQ9 86-172) above, with K72R counted along it

HOXA4 [19] = target: HOXA4 (Homo sapiens, UniProt Q00056 201-287, W262R)
Sequence of HOXA4 (Homo sapiens, UniProt Q00056 201-287, W262R) (Q00056 201-287 W262R): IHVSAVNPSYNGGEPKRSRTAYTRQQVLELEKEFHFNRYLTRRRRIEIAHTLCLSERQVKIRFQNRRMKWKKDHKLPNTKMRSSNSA

HOXA2 [20] = target: HOXA2 (Homo sapiens, UniProt O43364 129-215, R185T)
Sequence of HOXA2 (Homo sapiens, UniProt O43364 129-215, R185T) (O43364 129-215 R185T): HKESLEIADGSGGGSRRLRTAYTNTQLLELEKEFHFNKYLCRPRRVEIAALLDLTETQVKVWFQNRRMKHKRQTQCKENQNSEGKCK

HOXA4 [21] = target: HOXA4 (Homo sapiens, UniProt Q00056 201-287, R217L)
Sequence of HOXA4 (Homo sapiens, UniProt Q00056 201-287, R217L) (Q00056 201-287 R217L): as the sequence (Q00056 201-287 W262R) above, with R17L, R62W counted along it

HOXA2 [22] = target: HOXA2 (Homo sapiens, UniProt O43364 129-215, R185K)
Sequence of HOXA2 (Homo sapiens, UniProt O43364 129-215, R185K) (O43364 129-215 R185K): as the sequence (O43364 129-215 R185T) above, with T57K counted along it

HOXA4 [23] = target: HOXA4 (Homo sapiens, UniProt Q00056 201-287)
Sequence of HOXA4 (Homo sapiens, UniProt Q00056 201-287) (Q00056 201-287): as the sequence (Q00056 201-287 W262R) above, with R62W counted along it

PROP1 [24] = target: PROP1 (Homo sapiens, UniProt O75360 56-141)
Sequence of PROP1 (Homo sapiens, UniProt O75360 56-141) (O75360 56-141): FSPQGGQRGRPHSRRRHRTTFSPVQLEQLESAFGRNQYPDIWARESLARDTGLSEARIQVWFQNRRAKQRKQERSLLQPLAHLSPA

PROP1 [25] = target: PROP1 (Homo sapiens, UniProt O75360 56-141, R99H)
Sequence of PROP1 (Homo sapiens, UniProt O75360 56-141, R99H) (O75360 56-141 R99H): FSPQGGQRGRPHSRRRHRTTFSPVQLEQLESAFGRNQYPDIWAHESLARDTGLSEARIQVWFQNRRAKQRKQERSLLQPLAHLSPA

PROP1 [26] = target: PROP1 (Homo sapiens, UniProt O75360 56-141, F88S)
Sequence of PROP1 (Homo sapiens, UniProt O75360 56-141, F88S) (O75360 56-141 F88S): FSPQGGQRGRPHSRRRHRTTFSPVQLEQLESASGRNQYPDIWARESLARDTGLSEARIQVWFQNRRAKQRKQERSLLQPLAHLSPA

HOXA2 [27] = target: HOXA2 (Homo sapiens, UniProt O43364 129-215, Y150S)
Sequence of HOXA2 (Homo sapiens, UniProt O43364 129-215, Y150S) (O43364 129-215 Y150S): as the sequence (O43364 129-215 R185T) above, with Y22S, T57R counted along it

HOXA4 [28] = target: HOXA4 (Homo sapiens, UniProt Q00056 201-287, W262F)
Sequence of HOXA4 (Homo sapiens, UniProt Q00056 201-287, W262F) (Q00056 201-287 W262F): as the sequence (Q00056 201-287 W262R) above, with R62F counted along it

HOXA2 [29] = target: HOXA2 (Homo sapiens, UniProt O43364 129-215)
Sequence of HOXA2 (Homo sapiens, UniProt O43364 129-215) (O43364 129-215): as the sequence (O43364 129-215 R185T) above, with T57R counted along it

HOXC9 [30] = target: HOXC9 (Homo sapiens, UniProt P31274 178-260, K195R)
Sequence of HOXC9 (Homo sapiens, UniProt P31274 178-260, K195R) (P31274 178-260 K195R): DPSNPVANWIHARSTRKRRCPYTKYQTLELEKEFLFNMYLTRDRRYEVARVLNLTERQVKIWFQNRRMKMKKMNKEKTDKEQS

NKX2-6 = target: T4, NKX2-6 (Homo sapiens, UniProt A6NCS4 118-204, R150C)
T4 sequence: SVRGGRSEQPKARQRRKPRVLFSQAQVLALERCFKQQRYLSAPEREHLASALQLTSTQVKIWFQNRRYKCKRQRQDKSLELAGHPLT

HOXC9 [31] = target: HOXC9 (Homo sapiens, UniProt P31274 178-260)
Sequence of HOXC9 (Homo sapiens, UniProt P31274 178-260) (P31274 178-260): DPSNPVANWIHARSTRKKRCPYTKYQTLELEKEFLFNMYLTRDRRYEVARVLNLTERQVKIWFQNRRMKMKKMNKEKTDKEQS

HOXC9 [32] = target: HOXC9 (Homo sapiens, UniProt P31274 178-260, R193K)
Sequence of HOXC9 (Homo sapiens, UniProt P31274 178-260, R193K) (P31274 178-260 R193K): as the sequence (P31274 178-260) above, with R16K counted along it

HOXC9 [33] = target: HOXC9 (Homo sapiens, UniProt P31274 178-260, R222W)
Sequence of HOXC9 (Homo sapiens, UniProt P31274 178-260, R222W) (P31274 178-260 R222W): as the sequence (P31274 178-260) above, with R45W counted along it

HOXB6 [34] = target: HOXB6 (Homo sapiens, UniProt P17509 132-218, K202E)
Sequence of HOXB6 (Homo sapiens, UniProt P17509 132-218, K202E) (P17509 132-218 K202E): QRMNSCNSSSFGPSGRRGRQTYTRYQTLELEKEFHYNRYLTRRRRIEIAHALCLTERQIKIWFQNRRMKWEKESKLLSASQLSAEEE

PAX4 = target: T5, PAX4 (Homo sapiens, UniProt O43316 9-242, F177V)
T5 sequence: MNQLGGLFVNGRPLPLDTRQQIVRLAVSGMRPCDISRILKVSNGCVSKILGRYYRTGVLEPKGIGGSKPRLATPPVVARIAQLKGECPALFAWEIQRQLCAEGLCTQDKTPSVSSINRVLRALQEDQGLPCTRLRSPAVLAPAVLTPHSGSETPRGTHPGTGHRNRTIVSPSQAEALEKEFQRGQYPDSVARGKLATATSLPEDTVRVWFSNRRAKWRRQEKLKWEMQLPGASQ

HOXB6 [35] = target: HOXB6 (Homo sapiens, UniProt P17509 132-218)
Sequence of HOXB6 (Homo sapiens, UniProt P17509 132-218) (P17509 132-218): as the sequence (P17509 132-218 K202E) above, with E71K counted along it

Sequence of HOXB4 (Homo sapiens, UniProt P17483 148-234, V174I) (P17483 148-234 V174I): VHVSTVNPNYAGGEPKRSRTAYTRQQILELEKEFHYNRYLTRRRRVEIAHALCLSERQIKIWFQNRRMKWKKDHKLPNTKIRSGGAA
Sequence of HOXB4 (Homo sapiens, UniProt P17483 148-234) (P17483 148-234): as the sequence (P17483 148-234 V174I) above, with I27V counted along it
Sequence of HOXB9 (Homo sapiens, UniProt P17482 171-250) (P17482 171-250): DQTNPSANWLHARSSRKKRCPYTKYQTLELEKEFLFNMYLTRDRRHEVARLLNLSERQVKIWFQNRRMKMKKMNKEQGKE
Sequence of HOXB9 (Homo sapiens, UniProt P17482 171-250, T197M) (P17482 171-250 T197M): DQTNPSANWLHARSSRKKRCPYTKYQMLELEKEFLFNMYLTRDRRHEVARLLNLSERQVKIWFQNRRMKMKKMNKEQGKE

## CGGTTCCC
HOXB4 [1]
  binding signal: 7.65 upbm affinity estimate (log intensity, higher = more binding, comparable within an allelic series)
HOXB9 [2]
  binding signal: 8.58 upbm affinity estimate (log intensity, higher = more binding, comparable within an allelic series)
HOXB9 [3]
  binding signal: 8.52 upbm affinity estimate (log intensity, higher = more binding, comparable within an allelic series)
HOXB4 [4]
  binding signal: 7.57 upbm affinity estimate (log intensity, higher = more binding, comparable within an allelic series)
HOXB9 [5]
  binding signal: 8.49 upbm affinity estimate (log intensity, higher = more binding, comparable within an allelic series)

## CGCCGCCG
HOXB4 [1]
  binding signal: 8.06 upbm affinity estimate (log intensity, higher = more binding, comparable within an allelic series)
VENTX [6]
  binding signal: 8.02 upbm affinity estimate (log intensity, higher = more binding, comparable within an allelic series)
VENTX [7]
  binding signal: 8.3 upbm affinity estimate (log intensity, higher = more binding, comparable within an allelic series)
HOXA7 [8]
  binding signal: 8.5 upbm affinity estimate (log intensity, higher = more binding, comparable within an allelic series)
HOXC10 [9]
  binding signal: 10 upbm affinity estimate (log intensity, higher = more binding, comparable within an allelic series)
VENTX [10]
  binding signal: 8.17 upbm affinity estimate (log intensity, higher = more binding, comparable within an allelic series)
HOXB4 [4]
  binding signal: 7.89 upbm affinity estimate (log intensity, higher = more binding, comparable within an allelic series)
HOXD13 [11]
  binding signal: 9.36 upbm affinity estimate (log intensity, higher = more binding, comparable within an allelic series)
HOXD13 [12]
  binding signal: 9.39 upbm affinity estimate (log intensity, higher = more binding, comparable within an allelic series)
HOXC10 [13]
  binding signal: 10 upbm affinity estimate (log intensity, higher = more binding, comparable within an allelic series)
VAX1 [14]
  binding signal: 7.38 upbm affinity estimate (log intensity, higher = more binding, comparable within an allelic series)
HOXD13 [15]
  binding signal: 9.5 upbm affinity estimate (log intensity, higher = more binding, comparable within an allelic series)
VAX1 [16]
  binding signal: 7.39 upbm affinity estimate (log intensity, higher = more binding, comparable within an allelic series)
HOXA7 [17]
  binding signal: 8.25 upbm affinity estimate (log intensity, higher = more binding, comparable within an allelic series)
VAX1 [18]
  binding signal: 7.32 upbm affinity estimate (log intensity, higher = more binding, comparable within an allelic series)

## ACTAATGG
HOXB4 [1]
  binding signal: 12.9 upbm affinity estimate (log intensity, higher = more binding, comparable within an allelic series)
VENTX [6]
  binding signal: 12.2 upbm affinity estimate (log intensity, higher = more binding, comparable within an allelic series)
HOXA4 [19]
  binding signal: 10.5 upbm affinity estimate (log intensity, higher = more binding, comparable within an allelic series)
VENTX [7]
  binding signal: 12.8 upbm affinity estimate (log intensity, higher = more binding, comparable within an allelic series)
VENTX [10]
  binding signal: 11.9 upbm affinity estimate (log intensity, higher = more binding, comparable within an allelic series)
HOXA2 [20]
  binding signal: 12.2 upbm affinity estimate (log intensity, higher = more binding, comparable within an allelic series)
HOXA4 [21]
  binding signal: 11.5 upbm affinity estimate (log intensity, higher = more binding, comparable within an allelic series)
HOXB4 [4]
  binding signal: 13.5 upbm affinity estimate (log intensity, higher = more binding, comparable within an allelic series)
HOXA2 [22]
  binding signal: 13 upbm affinity estimate (log intensity, higher = more binding, comparable within an allelic series)
HOXA4 [23]
  binding signal: 13.5 upbm affinity estimate (log intensity, higher = more binding, comparable within an allelic series)
PROP1 [24]
  binding signal: 9.71 upbm affinity estimate (log intensity, higher = more binding, comparable within an allelic series)
PROP1 [25]
  binding signal: 9.39 upbm affinity estimate (log intensity, higher = more binding, comparable within an allelic series)
VAX1 [14]
  binding signal: 12.7 upbm affinity estimate (log intensity, higher = more binding, comparable within an allelic series)
PROP1 [26]
  binding signal: 7.3 upbm affinity estimate (log intensity, higher = more binding, comparable within an allelic series)
VAX1 [16]
  binding signal: 12.1 upbm affinity estimate (log intensity, higher = more binding, comparable within an allelic series)
HOXA2 [27]
  binding signal: 10.8 upbm affinity estimate (log intensity, higher = more binding, comparable within an allelic series)
HOXA4 [28]
  binding signal: 11.3 upbm affinity estimate (log intensity, higher = more binding, comparable within an allelic series)
HOXA2 [29]
  binding signal: 12.1 upbm affinity estimate (log intensity, higher = more binding, comparable within an allelic series)
VAX1 [18]
  binding signal: 12.3 upbm affinity estimate (log intensity, higher = more binding, comparable within an allelic series)

## CGGGCTAG
HOXB4 [1]
  binding signal: 7.46 upbm affinity estimate (log intensity, higher = more binding, comparable within an allelic series)
VENTX [6]
  binding signal: 7.92 upbm affinity estimate (log intensity, higher = more binding, comparable within an allelic series)
HOXC9 [30]
  binding signal: 9.53 upbm affinity estimate (log intensity, higher = more binding, comparable within an allelic series)
VENTX [7]
  binding signal: 7.75 upbm affinity estimate (log intensity, higher = more binding, comparable within an allelic series)
VENTX [10]
  binding signal: 7.71 upbm affinity estimate (log intensity, higher = more binding, comparable within an allelic series)
HOXB4 [4]
  binding signal: 7.53 upbm affinity estimate (log intensity, higher = more binding, comparable within an allelic series)
NKX2-6
  binding signal: 9.48 upbm affinity estimate (log intensity, higher = more binding, comparable within an allelic series)
HOXC9 [31]
  binding signal: 9.6 upbm affinity estimate (log intensity, higher = more binding, comparable within an allelic series)
HOXD13 [11]
  binding signal: 9.56 upbm affinity estimate (log intensity, higher = more binding, comparable within an allelic series)
HOXC9 [32]
  binding signal: 9.51 upbm affinity estimate (log intensity, higher = more binding, comparable within an allelic series)
HOXD13 [12]
  binding signal: 9.47 upbm affinity estimate (log intensity, higher = more binding, comparable within an allelic series)
HOXD13 [15]
  binding signal: 9.73 upbm affinity estimate (log intensity, higher = more binding, comparable within an allelic series)
HOXC9 [33]
  binding signal: 9.67 upbm affinity estimate (log intensity, higher = more binding, comparable within an allelic series)

## ACATTAAT
HOXB4 [1]
  binding signal: 13 upbm affinity estimate (log intensity, higher = more binding, comparable within an allelic series)
HOXB9 [2]
  binding signal: 10.1 upbm affinity estimate (log intensity, higher = more binding, comparable within an allelic series)
HOXA4 [19]
  binding signal: 10.6 upbm affinity estimate (log intensity, higher = more binding, comparable within an allelic series)
HOXC9 [30]
  binding signal: 12.7 upbm affinity estimate (log intensity, higher = more binding, comparable within an allelic series)
HOXA7 [8]
  binding signal: 11.6 upbm affinity estimate (log intensity, higher = more binding, comparable within an allelic series)
HOXC10 [9]
  binding signal: 12.2 upbm affinity estimate (log intensity, higher = more binding, comparable within an allelic series)
HOXB6 [34]
  binding signal: 10.1 upbm affinity estimate (log intensity, higher = more binding, comparable within an allelic series)
HOXA2 [20]
  binding signal: 12.3 upbm affinity estimate (log intensity, higher = more binding, comparable within an allelic series)
HOXA4 [21]
  binding signal: 12 upbm affinity estimate (log intensity, higher = more binding, comparable within an allelic series)
HOXB9 [3]
  binding signal: 11.9 upbm affinity estimate (log intensity, higher = more binding, comparable within an allelic series)
HOXB4 [4]
  binding signal: 13.6 upbm affinity estimate (log intensity, higher = more binding, comparable within an allelic series)
HOXC9 [31]
  binding signal: 12.7 upbm affinity estimate (log intensity, higher = more binding, comparable within an allelic series)
HOXC9 [32]
  binding signal: 12.7 upbm affinity estimate (log intensity, higher = more binding, comparable within an allelic series)
HOXA2 [22]
  binding signal: 13.2 upbm affinity estimate (log intensity, higher = more binding, comparable within an allelic series)
PAX4
  binding signal: 10.5 upbm affinity estimate (log intensity, higher = more binding, comparable within an allelic series)
HOXA4 [23]
  binding signal: 13.6 upbm affinity estimate (log intensity, higher = more binding, comparable within an allelic series)
HOXC10 [13]
  binding signal: 12 upbm affinity estimate (log intensity, higher = more binding, comparable within an allelic series)
HOXB9 [5]
  binding signal: 11.7 upbm affinity estimate (log intensity, higher = more binding, comparable within an allelic series)
HOXC9 [33]
  binding signal: 11 upbm affinity estimate (log intensity, higher = more binding, comparable within an allelic series)
HOXA2 [27]
  binding signal: 11 upbm affinity estimate (log intensity, higher = more binding, comparable within an allelic series)
HOXA7 [17]
  binding signal: 8.92 upbm affinity estimate (log intensity, higher = more binding, comparable within an allelic series)
HOXA4 [28]
  binding signal: 11.4 upbm affinity estimate (log intensity, higher = more binding, comparable within an allelic series)
HOXA2 [29]
  binding signal: 12.1 upbm affinity estimate (log intensity, higher = more binding, comparable within an allelic series)
HOXB6 [35]
  binding signal: 12 upbm affinity estimate (log intensity, higher = more binding, comparable within an allelic series)

From paper PMC11006913
